Reference: ChEMBL document CHEMBL3988442, “University of Dundee, Small-Polar-MMV Screening Library” (2021)
For some of these results: Measured potencies and affinities stand elsewhere.

Columns and labels:
Design in all cases: scale not given: direction of the effect not stated beside the values
[1] = molecular target: Protein translocase subunit SecA (Escherichia coli (strain K12)) (UniProt P10408); experiment: Assay to Identify E. coli SecA ATPase Inhibitors; assay type: functional; details: 30 µM
Protein translocase subunit SecA (Escherichia coli (strain K12)), sequence (P10408 whole entry): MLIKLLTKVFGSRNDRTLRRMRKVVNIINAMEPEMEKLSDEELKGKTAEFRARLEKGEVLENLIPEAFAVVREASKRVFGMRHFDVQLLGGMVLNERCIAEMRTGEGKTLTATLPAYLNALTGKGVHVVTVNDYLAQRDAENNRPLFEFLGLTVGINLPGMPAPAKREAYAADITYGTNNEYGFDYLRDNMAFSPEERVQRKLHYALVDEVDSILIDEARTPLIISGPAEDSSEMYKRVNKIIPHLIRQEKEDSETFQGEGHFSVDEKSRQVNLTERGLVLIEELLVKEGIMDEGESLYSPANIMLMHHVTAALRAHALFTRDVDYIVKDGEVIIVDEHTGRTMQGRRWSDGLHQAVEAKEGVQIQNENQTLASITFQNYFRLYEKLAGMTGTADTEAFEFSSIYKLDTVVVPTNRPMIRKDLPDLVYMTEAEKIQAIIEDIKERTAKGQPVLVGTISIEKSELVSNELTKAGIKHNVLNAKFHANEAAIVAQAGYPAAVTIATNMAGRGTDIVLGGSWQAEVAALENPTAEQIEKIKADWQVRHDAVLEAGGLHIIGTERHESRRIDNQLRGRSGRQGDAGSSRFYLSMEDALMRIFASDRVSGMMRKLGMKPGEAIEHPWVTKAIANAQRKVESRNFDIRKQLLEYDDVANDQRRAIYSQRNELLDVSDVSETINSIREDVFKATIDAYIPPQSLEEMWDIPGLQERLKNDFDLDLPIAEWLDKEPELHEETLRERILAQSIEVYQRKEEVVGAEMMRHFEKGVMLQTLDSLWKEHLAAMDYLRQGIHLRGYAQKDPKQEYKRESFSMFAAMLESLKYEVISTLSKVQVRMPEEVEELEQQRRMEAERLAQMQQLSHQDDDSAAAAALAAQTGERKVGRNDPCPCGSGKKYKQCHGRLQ

[2] = molecular target: T1, Ubiquitin-activating enzyme e1, putative (Leishmania donovani (strain BPK282A1)) (UniProt E9BSI1); experiment: Leishmania donovani Ubiquitin Activating Enzyme (LdE1); assay type: functional; details: 30 µM
T1 sequence (whole entry): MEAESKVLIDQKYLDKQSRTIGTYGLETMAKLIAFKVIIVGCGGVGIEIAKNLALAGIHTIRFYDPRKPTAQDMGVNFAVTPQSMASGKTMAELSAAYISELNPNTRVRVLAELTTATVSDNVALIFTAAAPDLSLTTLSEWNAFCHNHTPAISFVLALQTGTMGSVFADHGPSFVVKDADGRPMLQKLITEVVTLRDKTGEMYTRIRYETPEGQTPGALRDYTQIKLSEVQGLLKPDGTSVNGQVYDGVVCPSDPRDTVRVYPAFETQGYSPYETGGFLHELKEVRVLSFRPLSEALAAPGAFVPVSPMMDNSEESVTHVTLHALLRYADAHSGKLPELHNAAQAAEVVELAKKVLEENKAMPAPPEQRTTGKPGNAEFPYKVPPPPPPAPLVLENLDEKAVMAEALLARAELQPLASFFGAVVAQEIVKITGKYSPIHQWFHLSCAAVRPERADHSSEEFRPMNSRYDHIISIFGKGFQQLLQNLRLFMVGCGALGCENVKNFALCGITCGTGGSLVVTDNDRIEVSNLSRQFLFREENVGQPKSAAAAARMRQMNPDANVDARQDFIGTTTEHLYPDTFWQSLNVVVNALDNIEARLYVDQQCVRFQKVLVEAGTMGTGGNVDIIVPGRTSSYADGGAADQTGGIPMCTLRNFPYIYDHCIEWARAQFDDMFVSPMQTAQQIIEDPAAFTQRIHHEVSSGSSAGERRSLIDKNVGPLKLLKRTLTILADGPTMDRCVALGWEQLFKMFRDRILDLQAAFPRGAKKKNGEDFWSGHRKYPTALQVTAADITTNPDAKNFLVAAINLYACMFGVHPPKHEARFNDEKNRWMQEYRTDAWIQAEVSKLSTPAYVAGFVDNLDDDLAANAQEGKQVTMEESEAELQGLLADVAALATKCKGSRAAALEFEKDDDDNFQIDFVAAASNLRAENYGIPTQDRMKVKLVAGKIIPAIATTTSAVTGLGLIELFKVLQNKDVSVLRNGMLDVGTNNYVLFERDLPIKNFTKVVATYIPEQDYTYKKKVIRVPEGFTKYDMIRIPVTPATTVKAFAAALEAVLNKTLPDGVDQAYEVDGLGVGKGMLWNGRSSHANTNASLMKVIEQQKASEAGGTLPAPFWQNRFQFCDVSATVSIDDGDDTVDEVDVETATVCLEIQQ

[3] = molecular target: AMP-activated protein kinase, AMPK (Homo sapiens) (UniProt P54646+O43741+P54619+Q9UGJ0+Q9Y478+Q13131+Q9UGI9); experiment: AMP-dependent Kinase enzyme assay. An in vitro enzyme assay that detects ADP turnover that is directly proportional to AMPK activity. This uses naive AMPK that is activated during the assay with MK-8722; assay type: functional; details: 30 µM
[4] = molecular target: Sialic acid-binding Ig-like lectin 9 (Homo sapiens) (UniProt Q9Y336); experiment: Hs-Siglec9 ALPHAscreen SOP 20170721; details: 10 µM
Sialic acid-binding Ig-like lectin 9 (Homo sapiens), sequence (Q9Y336 whole entry): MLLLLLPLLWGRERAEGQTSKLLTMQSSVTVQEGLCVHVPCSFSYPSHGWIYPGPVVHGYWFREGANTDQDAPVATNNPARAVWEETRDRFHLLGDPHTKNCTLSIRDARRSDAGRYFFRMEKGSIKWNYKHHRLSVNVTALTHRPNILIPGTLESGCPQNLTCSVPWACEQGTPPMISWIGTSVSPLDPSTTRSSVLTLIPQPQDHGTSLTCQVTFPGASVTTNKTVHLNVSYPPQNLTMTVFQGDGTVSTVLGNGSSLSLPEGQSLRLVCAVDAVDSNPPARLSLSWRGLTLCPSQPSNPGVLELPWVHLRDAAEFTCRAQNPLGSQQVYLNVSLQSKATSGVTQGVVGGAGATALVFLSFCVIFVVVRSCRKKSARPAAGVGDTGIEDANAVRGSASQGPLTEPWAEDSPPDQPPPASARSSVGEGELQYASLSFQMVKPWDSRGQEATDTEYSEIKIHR

Trypanosoma cruzi = experiment: Trypanosoma cruzi phosphomannomutase and mannose-1-phosphate guanylyltransferase assay; assay type: functional; details: 10 µM
[5] = molecular target: T2, Arginase-2, mitochondrial (Homo sapiens) (UniProt P78540); experiment: in vitro enzyme assay to detect the production of urea directly proportional to the activity of Arginase II; assay type: functional; details: 33.3 µM; also: in the data most compounds retested in dose-response had high values
T2 sequence (whole entry): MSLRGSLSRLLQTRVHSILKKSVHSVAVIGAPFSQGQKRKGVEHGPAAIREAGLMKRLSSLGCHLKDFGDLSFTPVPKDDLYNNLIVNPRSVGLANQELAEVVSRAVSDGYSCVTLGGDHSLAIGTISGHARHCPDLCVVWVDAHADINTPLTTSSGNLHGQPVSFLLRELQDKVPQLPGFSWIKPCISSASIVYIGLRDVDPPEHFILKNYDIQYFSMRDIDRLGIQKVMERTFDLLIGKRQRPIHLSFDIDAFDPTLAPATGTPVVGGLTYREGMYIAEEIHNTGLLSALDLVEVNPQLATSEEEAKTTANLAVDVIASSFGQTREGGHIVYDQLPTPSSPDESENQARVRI

[6] = molecular target: T3, Proteasome subunit beta (Trypanosoma cruzi) (UniProt O96673); experiment: Trypanosoma cruzi proteasome chymotrypsin-like activity (TcProtChymo) assay.; also: in the data most compounds retested in dose-response had high values; assay type: functional; details: 9.37 µM
T3 sequence (whole entry): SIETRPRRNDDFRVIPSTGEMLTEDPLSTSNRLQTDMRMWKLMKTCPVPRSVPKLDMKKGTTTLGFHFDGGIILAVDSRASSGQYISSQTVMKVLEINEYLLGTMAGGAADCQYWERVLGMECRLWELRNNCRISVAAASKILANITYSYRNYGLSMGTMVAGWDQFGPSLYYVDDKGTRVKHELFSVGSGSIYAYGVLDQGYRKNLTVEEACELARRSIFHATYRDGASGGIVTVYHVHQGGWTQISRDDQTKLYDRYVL

Homo sapiens = species: Homo sapiens; experiment: To identify inhibition of the IFN signalling (Jak-Stat) pathway via expression of an eGFP reporter gene under the control of an IFN-stimulated response element (ISRE) containing MxA promoter.; assay type: functional; details: 30 µM
[7] = molecular target: T4, Tyrosyl-tRNA synthetase, putative (Trypanosoma cruzi (strain CL Brener)) (UniProt Q4DSP6); experiment: Trypanosoma cruzi tyrosyl tRNA synthetase (TcYRS) _High Tyrosine SOP; assay type: functional; details: 30 µM; also: in the data most compounds retested in dose-response had high values
T4 sequence (whole entry): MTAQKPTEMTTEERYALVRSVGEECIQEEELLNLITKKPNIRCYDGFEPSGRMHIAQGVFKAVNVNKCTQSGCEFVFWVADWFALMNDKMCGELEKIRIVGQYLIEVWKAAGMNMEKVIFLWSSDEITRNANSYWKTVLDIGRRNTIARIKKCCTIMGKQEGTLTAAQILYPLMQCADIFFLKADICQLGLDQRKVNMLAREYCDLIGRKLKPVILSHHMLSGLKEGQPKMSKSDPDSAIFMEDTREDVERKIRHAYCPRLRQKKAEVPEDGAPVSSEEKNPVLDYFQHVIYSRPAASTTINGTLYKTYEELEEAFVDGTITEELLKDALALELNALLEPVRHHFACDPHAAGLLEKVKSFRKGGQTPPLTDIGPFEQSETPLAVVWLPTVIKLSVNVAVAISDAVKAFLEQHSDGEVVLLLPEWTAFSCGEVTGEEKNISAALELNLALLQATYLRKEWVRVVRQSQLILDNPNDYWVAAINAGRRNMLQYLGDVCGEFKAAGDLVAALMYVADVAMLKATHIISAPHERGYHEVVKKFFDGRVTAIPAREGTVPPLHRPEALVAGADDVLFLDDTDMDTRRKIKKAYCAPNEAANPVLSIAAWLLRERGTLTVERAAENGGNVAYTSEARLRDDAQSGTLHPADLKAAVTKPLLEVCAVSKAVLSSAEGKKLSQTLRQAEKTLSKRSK

[8] = molecular target: T4, Tyrosyl-tRNA synthetase, putative (Trypanosoma cruzi (strain CL Brener)); experiment: Trypanosoma cruzi tyrosyl tRNA synthetase (TcYRS) SOP; assay type: functional; details: 30 µM
[9] = molecular target: Chromo domain-containing protein 1 (Saccharomyces cerevisiae (strain ATCC 204508 / S288c) (Baker's yeast)) (UniProt P32657); experiment: ScCHD-1 Enzyme Inhibition Assay; assay type: functional; details: 30 µM; also: in the data most compounds retested in dose-response had high values
Chromo domain-containing protein 1 (Saccharomyces cerevisiae (strain ATCC 204508 / S288c) (Baker's yeast)), sequence (P32657 whole entry, the tested form may be a part): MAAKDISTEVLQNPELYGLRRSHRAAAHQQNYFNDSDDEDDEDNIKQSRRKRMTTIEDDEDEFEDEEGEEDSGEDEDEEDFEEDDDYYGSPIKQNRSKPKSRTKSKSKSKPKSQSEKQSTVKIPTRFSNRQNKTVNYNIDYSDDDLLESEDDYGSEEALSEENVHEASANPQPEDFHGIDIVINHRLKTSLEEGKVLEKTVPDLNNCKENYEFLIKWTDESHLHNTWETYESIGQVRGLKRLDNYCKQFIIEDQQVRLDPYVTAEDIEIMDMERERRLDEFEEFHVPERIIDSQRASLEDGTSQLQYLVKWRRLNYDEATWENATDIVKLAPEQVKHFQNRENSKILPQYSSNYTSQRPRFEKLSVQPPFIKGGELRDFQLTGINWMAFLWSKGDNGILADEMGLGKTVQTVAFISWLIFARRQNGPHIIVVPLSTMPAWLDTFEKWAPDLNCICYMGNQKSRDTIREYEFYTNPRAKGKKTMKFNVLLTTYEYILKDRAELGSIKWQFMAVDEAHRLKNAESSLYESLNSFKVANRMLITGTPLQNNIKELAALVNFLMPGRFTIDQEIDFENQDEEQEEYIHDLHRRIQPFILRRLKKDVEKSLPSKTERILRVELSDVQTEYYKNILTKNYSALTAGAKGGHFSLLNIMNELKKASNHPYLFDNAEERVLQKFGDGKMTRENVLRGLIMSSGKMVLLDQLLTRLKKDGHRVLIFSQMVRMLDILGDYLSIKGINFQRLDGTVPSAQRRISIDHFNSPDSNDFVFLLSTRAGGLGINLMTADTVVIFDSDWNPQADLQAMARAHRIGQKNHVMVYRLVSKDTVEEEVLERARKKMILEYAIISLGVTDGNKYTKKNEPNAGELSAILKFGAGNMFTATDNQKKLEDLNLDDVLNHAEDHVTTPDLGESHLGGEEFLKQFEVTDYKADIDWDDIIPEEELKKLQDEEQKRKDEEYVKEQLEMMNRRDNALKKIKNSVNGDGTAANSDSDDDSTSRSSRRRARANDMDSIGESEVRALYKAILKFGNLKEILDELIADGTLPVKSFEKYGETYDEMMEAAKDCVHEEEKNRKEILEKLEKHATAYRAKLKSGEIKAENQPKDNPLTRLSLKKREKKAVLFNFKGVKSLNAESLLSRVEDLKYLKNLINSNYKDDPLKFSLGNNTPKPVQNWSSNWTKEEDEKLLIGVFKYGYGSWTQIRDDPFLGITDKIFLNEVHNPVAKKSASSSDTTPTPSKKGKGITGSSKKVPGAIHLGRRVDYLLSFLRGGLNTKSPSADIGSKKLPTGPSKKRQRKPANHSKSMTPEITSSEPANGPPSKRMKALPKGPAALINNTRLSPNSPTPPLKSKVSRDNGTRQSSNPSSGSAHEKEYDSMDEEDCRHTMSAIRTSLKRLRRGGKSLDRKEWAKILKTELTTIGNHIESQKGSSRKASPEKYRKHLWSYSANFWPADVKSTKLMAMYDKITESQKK

| Compound | Percent Effect [1] [%] | Percent Effect [2] [%] | Percent Effect [3] [%] | Percent Effect [4] [%] | Percent Effect (Trypanosoma cruzi) [%] | Percent Effect [5] [%] | Percent Effect [6] [%] | Percent Effect (Homo sapiens) [%] | Percent Effect [7] [%] | Percent Effect [8] [%] | Percent Effect [9] [%] |
| --- | --- | --- | --- | --- | --- | --- | --- | --- | --- | --- | --- |
| Cc1cc(=O)n(CC(=O)NCC2CCCO2)c(-c2cccc(Cl)c2)n1 (stereo not given) | -4.72 | 18.2 | -2.1 | 12.6 | 6.59 | 11 | 9.15 | -10.7 | 5.38 | 16.1 | -4.38 |
| CN(C)c1cc(CNC(=O)c2cn(-c3ccc(F)cc3)nn2)ccn1 | -5.01 | 10.4 | 1.52 | 2.16 | 0.686 | 3.58 | 14.2 | 11.3 | 7.62 | 21.2 | -6.24 |
| Cn1c(C(F)(F)F)nn(CCNC(=O)c2cnc3ccccc3n2)c1=O | -2.81 | 13.7 | 4.14 | 14.5 | 3.33 | 0.909 | -1.95 | -0.549 | 3.23 | 12.5 | -3.18 |
| CNC(=O)c1nc2c(s1)CCN(C(=O)Cc1ccc(OC)cc1)CC2 | -7.69 | 5.41 | 1.22 | -1.04 | -1.07 | -1.59 | 0.369 | 8.46 | 4.32 | 0 | 1.61 |
| Cc1cnn(CC2CCCCN2C(=O)c2ccc3nnc(C)n3c2)c1 (stereo not given) | 3.48 | 13 | -0.0421 | -9.14 | -4.6 | -1.9 | 15.9 | 21 | 5.71 | 18.8 | -5.8 |
| Cc1cc(=O)[nH]c(NCCNC(=O)C(c2ccc(F)cc2)N(C)C)n1 (stereo not given) | 4.65 | 11 | 0.926 | 2.46 | -9.72 | -10.8 | 17.4 | 21.7 | 8.33 | 16.1 | -5.31 |
| CC(C)c1ncc2c(n1)CN(Cc1nc(Cc3ccccc3)no1)CC2 | -3.61 | 10.8 | -1.07 | 3.74 | 2.69 | -2.77 | -5.92 | 10.2 | 17.8 | 23.2 | 0.435 |
| c1cnnc(N2CCCC2CNCc2cnc(N3CCCC3)nc2)c1 (stereo not given) | 0.488 | -1.27 | 13.5 | 6.03 | 1.33 | 2.8 | 4.8 | 16.1 | 5.21 | 0 | -7.82 |
| COCCN1CCOCC2(CCCN(Cc3ccc(C)o3)C2)C1 (stereo not given) | -2.04 | 13.3 | 0.538 | -2.47 | 5.6 | -42.1 | 8.55 | -12.1 | 3.12 | 2.5 | -9.46 |
| Cn1nc(C(=O)NCc2ccccn2)c2c1CCS(=O)(=O)C2 | -2.26 | 6.67 | 15 | 1.25 | -6.48 | -11.1 | 16.3 | 11.6 | 6.35 | 12.8 | -9.63 |
| CCOC(=O)N1CCC(C(=O)c2cc(F)ccc2F)CC1 | -3.27 | -2.63 | 4.38 | -6.37 | -1.69 | 4.98 | -3.34 | 10.2 | -1.47 | -4.88 | -0.881 |
| CCc1ccc(CCC(=O)N2CCOCC2c2ncon2)cc1 (stereo not given) | 2.75 | -8.11 | 4.51 | 1.5 | -2.69 | 3.14 | 3.05 | 13.7 | -0.99 | 1.22 | 8.82 |
| Cc1cc(C)n(C2CN(CC(O)c3ccc(F)cc3)C2)n1 (stereo not given) | -2.64 | -15.6 | -6.46 | 8.34 | 0.936 | -5.34 | 12.3 | 4.19 | 6.8 | 12.2 | -6.46 |
| CNC(=O)[C@H]1C[C@H]2OCC[C@H]2N(Cc2ccc(C)o2)C1 | -0.274 | 7.79 | 4.6 | 0.238 | -6.02 | -4.52 | 9.57 | 7.69 | 1.06 | 8.97 | -6.31 |
| Cc1cc2c(cc1C)C(NCc1nnc3n1CCCCC3)CCCO2 (stereo not given) | 0.0306 | 2.7 | -8.53 | 10.2 | 6.94 | 17.1 | 0.944 | -23.2 | 2.15 | 6.17 | -5.02 |
| O=C(NCc1ccccc1)N1CCC2(CC(=O)N(c3ccsc3)C2)C1 (stereo not given) | -1.66 | 0 | 3.29 | 0.825 | 0.977 | 0.417 | 2.45 | -9.22 | 85.2 | 6.1 | -1.83 |
| O=C(NCCNc1cnccn1)C1CCN(C(=O)N2CCCC2)CC1 | -3.3 | 19 | -1.9 | -1.57 | -2.36 | -5.81 | 15.6 | 8.62 | -3.12 | 17.7 | -23.5 |
| CCN1CCN(C(=O)c2nc(C)n(-c3ccccc3Cl)n2)CC1 | -9.34 | 7.89 | -2.25 | 14.9 | 5.7 | 2.16 | 3.81 | -16.5 | 4.43 | 23.5 | -7.33 |
| CN1CCC(c2cccc(Cc3ccc(F)cc3)n2)CC1 | -4.16 | -1.35 | 11.1 | -2.02 | 0.395 | -6.26 | 6.08 | 2.47 | 2.15 | -1.3 | -7.17 |
| Cc1occc1C(=O)N1CCC2(CC1)NC(=O)CC2c1cnn(C)c1 (stereo not given) | -3.16 | 10.8 | -0.0675 | -1.75 | 1.86 | 7.33 | 9.41 | -9.35 | 0 | 12.8 | 0.845 |
